Screening data from PubChem BioAssay.
HTT aggregate = inhibitors of mutant huntingtin aggregate formation in PC12 cells; Potency, µM (series often up to 46.1 µM), inactives show top-dose activity change, negative = inhibition, usual class: inhibitors; 1.1% of 220,000 active; AID 1688; PC12 HttQ103-GFP aggregates, Acumen cytometry, 40 h; further: potency means the concentration at half of the fitted maximal effect; on the % scale 0 is the no-effect control and ±100 the full control effect; nearly all actives have a fitted effect of over 60% in size
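Ecdysone-promoter PC12 model expressing HTT exon 1 Q103 fused to GFP, induced by tebufenozide at 100 nM final. Compounds titrated; aggregates sized 1–25 µm scored on a 488 nm laser cytometer.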
ERK EGF inh = EGF-driven ERK pathway inhibition; HEK293-V1b, EGF-stimulated phospho-ERK AlphaScreen; Potency, µM (highest dose often 11.5 µM), inactives show at the highest dose activity change, negative = inhibition, most hits filed as inhibitors; 0.41% of 130,000 active; AID 1454;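 further: potency means the concentration at half of the fitted maximal effect; plate controls were stimulated vehicle wells for no effect and unstimulated vehicle basal for full effect; nearly all actives have a fitted effect of over 55% in size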
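Readout: AlphaScreen signal for phosphorylated ERK in lysed HEK293 cells stably expressing V1b. Stimulus 25 nM EGF, 5 min, following 30 min compound exposure. Data scaled to DMSO basal and full EGF activation.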
GLA inh pH 4.5 = alpha-galactosidase A (human) inhibition, pH 4.5. P06280. purified enzyme, 4-MU-alpha-Gal fluorescence, pH 4.5. activity change, negative = inhibition, % at 105 µM. 230,000 tested, under 10 active. AID 1467;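 further: 0% = full activity with enzyme and -100% = basal without enzyme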
GLA spleen mod = inhibits or activates alpha-galactosidase in human spleen homogenate. P06280. 0.008% of 240,000 active. human spleen homogenate, 4MU-alpha-Gal fluorescence, 40 min. Potency, µM (series often up to 80 µM), without a hit: at the top dose activity change, negative = inhibition, actives largely listed as inhibitors. AID 2107;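 further: potency means the concentration at half of the fitted maximal effect; 0% = enzyme with vehicle and -100% = no enzyme basal signal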
Target sequence (P06280 32-429 limits assumed): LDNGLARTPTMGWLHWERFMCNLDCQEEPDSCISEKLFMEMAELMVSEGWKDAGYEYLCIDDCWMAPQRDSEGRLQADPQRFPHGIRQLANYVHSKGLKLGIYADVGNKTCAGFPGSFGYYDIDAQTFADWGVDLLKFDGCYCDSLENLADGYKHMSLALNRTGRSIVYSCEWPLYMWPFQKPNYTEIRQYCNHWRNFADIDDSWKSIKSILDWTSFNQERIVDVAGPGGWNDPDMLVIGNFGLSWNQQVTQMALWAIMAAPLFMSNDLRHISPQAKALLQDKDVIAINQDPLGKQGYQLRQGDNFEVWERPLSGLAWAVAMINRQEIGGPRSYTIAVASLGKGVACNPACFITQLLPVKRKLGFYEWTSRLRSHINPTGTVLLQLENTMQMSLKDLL
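Inhibition or activation of alpha-galactosidase in human spleen homogenate is scored by 4-MU fluorescence after 40 min at 37C, pH 5.0, with 1 mM substrate. AC50s come from concentration-response fitted to the Hill equation.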
HTT ATP protect = Huntington cell model cytoprotection by ATP luminescence; PC12 HTT-Q103 induced, cytoprotection, ATP luminescence, 40 h; Potency, µM (doses to about 56.4 µM), without a hit: cytoprotection (ATP increase), hits mostly activators; 0.14% of 230,000 active; AID 1471; further: potency means the concentration at half of the fitted maximal effect; % of control where 0% means no effect; nearly all actives have a fitted effect of over 45% in size
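Rat PC12, Q103 Htt exon1-GFP fusion, ecdysone promoter; tebufenozide inducer 100 nM final; compound titration; qHTS, 1500 cells/well; ATPlite luminescent read.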
Numbers without * were called inactive; ? = inconclusive; . = no result shown; ! = a repeat was not active; [ ] = another dose, or the depositor's remark. The list is not random: actives were taken first. Their share in the collection is about 1.2%. The call rests on the fitted dose curve; in most records, active means well fitted curve in the direction sought with a large enough effect; inconclusive means small, poorly fitted or top-dose-only effect, or another doubt; inactive means no such curve, though single readings can be large; an effect the other way counts as inactive or inconclusive.

SMILES	HTT aggregate	ERK EGF inh	GLA inh pH 4.5	GLA spleen mod	HTT ATP protect
CCCCCCCCCCCCCl	.	.	.	8%	7%
CCOP(=O)(Cc1cc(C(=O)CC)c(C)o1)OCC	0.01µM*	10%[57.5 µM]	-12	-5%	.
FC(F)(F)c1cccc(C2=CCN(CCc3ccc4ccccc4c3)CC2)c1	9%	.	.	7%	24%
Cc1cc(C)cc(N2C(=O)NC(=O)/C(=C\c3cccn3-c3ccccc3)C2=O)c1	28µM*	?	-1	3%	-3%[10 µM]
O=C(O)c1ccccc1-c1c2cc(Br)c(=O)cc-2oc2[c]([Hg])c(O)c(Br)cc12	5µM*	?	0	-27%	-323%
Oc1c(Br)cc(Br)cc1Oc1ccc(Br)cc1Br	13µM*	3%	-2	-1%	.
O=C1Nc2ccccc2C2(CCN(CCc3ccc(C(F)(F)F)cc3)CC2)O1	.	32µM*	-17	20%	-74%
Cc1ccc(/C=C2\C(=O)NC(=S)N(c3ccc(F)cc3)C2=O)s1	3%	5%	-1	1%	-28%
CCN1/C(=C\C=C\C2=[N+](CC)c3ccccc3C2(C)C)C(C)(C)c2ccccc21	0.56µM*	.	7	3%	-110%
CCOC(=O)C(O)(c1ccc(N(CC)C(=O)OC)cc1)C(F)(F)F (stereo not drawn)	1.6µM*	.	4	-1%	-2%[0.074 µM]
CC(C)n1c(O)c(C2c3cc(Cl)ccc3Oc3[nH]c(=O)n(C(C)C)c(=O)c32)c(=O)[nH]c1=O (stereo not drawn)	?	3.2µM*	2	2%	-24%[10 µM]
C[CH2][Hg][S]c1ccccc1C(=O)O	2.5µM*	32µM*	3	-26%	-323%
CC1CC[C@@]2(OC1)OC1C(O)C3C4CC[C@H]5CC(O[C@@H]6O[C@@H](CO)[C@H](OC7OC(CO)C(O)C(OC8OCC(O)C(O)[C@H]8O)[C@@H]7O[C@@H]7OC(CO)[C@H](O)[C@@H](O[C@@H]8OC(CO)C(O)C(O)C8O)C7O)C(O)C6O)C(O)C[C@]5(C)C4CC[C@]3(C)C1C2C (stereo partly drawn)	.	7.1µM*	7	-2%	-339%
Cc1ccc(N2C(=O)NC(=O)/C(=C\c3cc(C)n(-c4sc5c(c4C#N)CCCC5)c3C)C2=O)cc1	11%	0%	6	-3%	2%[10 µM]
CCCCCCC[n+]1ccc(-c2cc[n+](CCCCCCC)cc2)cc1	?	-6%	-10	-5%	0.89µM*!
CC1=C(O)C(=O)C=C2C1=CC=C1[C@]2(C)CC[C@@]2(C)C3C[C@](C)(C(=O)O)CC[C@@]3(C)CC[C@@]12C (stereo partly drawn)	.	16µM*	-3	-5%	.
CCCCCCCCCCCCCC(=O)O[C@H]1[C@@H](C)[C@@]2(O)[C@@H](C=C(CO)C[C@]3(O)C(=O)C(C)=C[C@@H]23)C2C(C)(C)[C@]21OC(C)=O (stereo partly drawn)	.	.	.	.	12%[1.9 µM]
CC(C)NCC(O)COc1cccc2[nH]ccc12 (stereo not drawn)	-5%	-1%[57.5 µM]	-3	10µM*!	-9%
CCC(=NCc1ccc2c(c1)OCO2)c1c(O)n(C)c(=O)n(C)c1=O	20µM*	.	0	3%	-25%[0.074 µM]
CC(=NCc1ccc2c(c1)OCO2)c1c(O)n(C)c(=O)n(C)c1=O	-9%	.	0	1%	-25%[10 µM]
CO[C@@H]([CH2][Hg])CN1C(=O)c2ccccc2S1(=O)=O.Cn1c(=O)c2nc[nH]c2n(C)c1=O	.	.	.	.	-2%[10 µM]
C[C@@H]1CC[C@H]2[C@@H](C)C(=O)O[C@@H]3OC4(C)CC[C@@H]1C32OO4 (stereo partly drawn)	3.2µM*	-14%	-1	0%	-154%
C[C@]12O[C@H](C[C@]1(O)CO)n1c3ccccc3c3c4c(c5c6ccccc6n2c5c31)CNC4=O	1.6µM*	.	.	.	-98%
Oc1cc(Cl)ccc1Oc1ccc(Cl)cc1Cl	.	.	-2	-6%	7.1µM*
NC(=S)c1cn(C2OC(CO)C(O)C2O)c2ncnc(N)c12 (stereo not drawn)	2.8µM*	-12%[57.5 µM]	-6	-1%	-89%[10 µM]
SMILES	HTT aggregate	ERK EGF inh	GLA inh pH 4.5	GLA spleen mod	HTT ATP protect
CC(=O)[O-].CC(=O)[O-].O.O.[Cd+2]	.	.	.	-12%	-69%
O=C(O)[C@H]1CCN1	.	.	.	.	-3%[1.9 µM]
Cc1nn(Cc2ccc(Cl)cc2Cl)c(Cl)c1C(=O)O	-5%	-1%	8	-5%	16%
Oc1ccc(Cl)cc1Cl	.	.	.	-17%	3%
Brc1ccc(Oc2ccc(Br)cc2Br)c(Br)c1	.	.	.	-5%	2%
CC(=O)c1c(O)n(-c2cccc(Cl)c2)c(=O)[nH]c1=O (tested in a mixture with another compound)	19%[9.22 µM]	-10%[57.5 µM]	-1	-5%	-14%[10 µM]
CC1CC[C@@]2(OC1)O[C@@H]1[C@@H](O)[C@H]3C4CC[C@H]5C[C@@H](O[C@@H]6O[C@H](CO)[C@H](O[C@@H]7O[C@H](CO)[C@@H](O)[C@H](O[C@@H]8OC[C@@H](O)[C@H](O)[C@H]8O)[C@H]7O[C@@H]7O[C@H](CO)[C@@H](O)[C@H](O[C@@H]8O[C@H](CO)[C@@H](O)[C@H](O)[C@H]8O)[C@H]7O)[C@H](O)[C@H]6O)[C@H](O)C[C@]5(C)C4CC[C@]3(C)[C@H]1[C@@H]2C (stereo partly drawn)	.	-3%	-9	14%	-25%[1.9 µM]
CNc1ccccc1C(=O)O	.	23%	21	?	.
CC(=O)[C@@H]1CC[C@H]2[C@H]3CC[C@H]4C[C@@H](O)CC[C@]4(C)[C@@H]3CC[C@]12C	.	.	.	.	1%[1.9 µM]
C[C@@H]1O[C@@H](O[C@H]2CC[C@@H](O[C@H]3[C@H](O)C[C@H](c4ccc5c(c4O)C(=O)C4=C(C5=O)[C@@]5(O)C(=O)C[C@](C)(O[C@H]6CC[C@H](O[C@H]7C=CC(=O)[C@H](C)O7)[C@H](C)O6)C[C@@]5(O)C=C4)O[C@@H]3C)O[C@H]2C)C=CC1=O	.	.	.	7%	.
C=CCN1CC[C@@]23CCCC[C@@H]2[C@@H]1Cc1ccc(O)cc13	.	.	.	.	11%[1.9 µM]
COc1cc(/C=C/[N+](=O)[O-])ccc1O	25µM*	?	-7	-7%	.
C[C@@H]1OC(OC2C(OC3CC[C@@]4(C)C5CC=C6C7CC(C)(C)CC[C@@]7(C(=O)O)CCC6(C)C5(C)CCC4[C@]3(C)CO)OCC(O)C2O)C(O)C(O)C1O (stereo partly drawn)	.	28µM*	3	9%	.
CCC(=NCCN1CCCCC1)c1c(O)n(C)c(=O)n(C)c1=O	8%	.	-2	3%	6%
CCCCCCCCCCCCCCCC[n+]1ccccc1	16µM*	?	-12	5%	-65%
C[C@H](N[C@@H](C)CCc1ccccc1)[C@H](O)c1ccc(O)cc1	.	.	.	.	17%[1.9 µM]
